Assay outcomes as filed in PubChem BioAssay.
An excerpt weighted towards active compounds, which were near 2.5% of everything screened.
ANO1 block: blocks the mouse calcium-activated chloride channel TMEM16A | Q8BHY3 | HEK293 TMEM16A/YFP iodide influx fluorescence, ionomycin | actives 1.2% (n = 310,000) | normalized B-score (activity score, 25-100; higher = stronger inhibition) at 10 µM;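 active = ratio plate-corrected score three or more library SD toward inhibition, starting fluorescence score within five deviations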;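 also: score derived from kinetic fluorescence span divided by baseline fluorescence per well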
CHT PAM: human CHT allosteric activation | Q9GZV3 | CHT-expressing cells, membrane potential dye, choline EC20; hits give high values; LV-AA mutant CHT in HEK293 cells | actives 0.49% (n = 310,000) | B-score at 10 µM;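 active = initial fluorescence not abnormally high and integrated response B-score, plate-corrected, over 3 SD above library mean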
PKA-R2B act: activators of human PKA-R2B complex | activation, % at 11.4 µM | actives 0.079% (n = 340,000) | PKA-R2B holoenzyme dissociation, Cy5-IP20 fluorescence polarization; R2B truncated from residue 108, S112A mutant; 0% DMSO only, 100% 113 µM cGMP;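 active = activation above a cutoff set at the mean over all compounds plus 3 SD, cut at about 18% in these data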;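 also: higher means more holoenzyme dissociation and a rise in polarization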
CHT inh: inhibits the human high affinity choline transporter | Q9GZV3 | CHT-expressing cells, membrane potential dye, choline response; hits give low values | B-score at 10 µM | actives 0.86% (n = 310,000) | AID 488975;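 active = B-score over 3 SD under the library average, and starting fluorescence ratio not unusually high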;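 also: choline stimulus applied at its EC90 after an EC20 pre-addition; B-score computed on integrated fluorescence ratio after choline addition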
TMEM16A act: activators or potentiators of mouse TMEM16A chloride channel. actives 0.3% (n = 340,000). HEK293 TMEM16A/YFP-H148Q/I152L, iodide quench fluorescence; hits give low values. B-score at 10 µM;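 active = fluorescence-ratio B-score plate-corrected deviation score at least 3 library SD below zero, with starting fluorescence score within 5 deviations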;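 also: channel opened by trigger with iodide after compound preincubation; score built on the fluorescence ratio of max minus min over baseline; more negative score means more quench and so TMEM16A activation or potentiation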
PKA-R1A activ: activates the PKA-R1A holoenzyme complex; AID 504707; PKA-R1A dissociation, Cy5-IP20 fluorescence polarization; scaled: DMSO 0%, 113 µM cGMP 100%; actives 0.083% (n = 340,000); activation, % at 11.4 µM;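 active = percent activation above the mean of all tested compounds plus 3 SD, cut at about 19% in these data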;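 also: higher means more PKAc released from R1A so a rise in polarization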
TMEM16A reconf: re-confirmation of mouse TMEM16A chloride channel inhibitors. shares compounds with ANO1 block. HEK293 TMEM16A/YFP-H148Q, iodide quench fluorescence; ionomycin added to raise cell calcium. inhibition, % at 10 µM. actives 39% (n = 2,300). AID 652189;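 active = mean duplicate percent inhibition, scaled so buffer wells are 0 and the reference blocker 100, over three buffer SD above buffer mean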
HEK293 Ca mobil: alters calcium mobilization in TMEM16A HEK293 cells, counter-screen; TMEM16A/YFP HEK293, Fluo4 calcium mobilization; calcium response (% of ionomycin), % at 10 µM; actives 2% (n = 2,300); shares compounds with ANO1 block;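 active = duplicate-averaged calcium signal over 20% of the ionomycin maximum, relative to buffer baseline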;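 also: each well's signal is peak minus trough fluorescence divided by its pre-addition baseline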
Parental YFP cnt: acts in parental YFP-HEK293 cells lacking TMEM16A, counter-screen; shares compounds with ANO1 block; iodide YFP quench, ionomycin; YFP ratio F(max-min)/F0 at 10 µM; 2,300 tested, under 10 active; AID 652233;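 active = yellow fluorescent protein signal ratio exceeding the buffer control mean by over 5 SD of those controls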;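 also: ratio is mean of duplicate wells from kinetic YFP trace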
ClC-1 rat inh: rat ClC-1 inhibition, TMEM16A specificity screen; shares compounds with ANO1 block; CHO ClC-1-YFP, iodide influx fluorescence quench; iodide control reads 0, buffer control 100; ratio percent, % at 10 µM; 2,300 tested, under 10 active; AID 652236;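 active = duplicate-mean ratio percent above the mean of iodide-only control wells, which defines zero, plus 5 of their SD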;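 also: higher percent means stronger block of ClC-1 iodide influx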
Target sequence (P35524 whole entry, looked up): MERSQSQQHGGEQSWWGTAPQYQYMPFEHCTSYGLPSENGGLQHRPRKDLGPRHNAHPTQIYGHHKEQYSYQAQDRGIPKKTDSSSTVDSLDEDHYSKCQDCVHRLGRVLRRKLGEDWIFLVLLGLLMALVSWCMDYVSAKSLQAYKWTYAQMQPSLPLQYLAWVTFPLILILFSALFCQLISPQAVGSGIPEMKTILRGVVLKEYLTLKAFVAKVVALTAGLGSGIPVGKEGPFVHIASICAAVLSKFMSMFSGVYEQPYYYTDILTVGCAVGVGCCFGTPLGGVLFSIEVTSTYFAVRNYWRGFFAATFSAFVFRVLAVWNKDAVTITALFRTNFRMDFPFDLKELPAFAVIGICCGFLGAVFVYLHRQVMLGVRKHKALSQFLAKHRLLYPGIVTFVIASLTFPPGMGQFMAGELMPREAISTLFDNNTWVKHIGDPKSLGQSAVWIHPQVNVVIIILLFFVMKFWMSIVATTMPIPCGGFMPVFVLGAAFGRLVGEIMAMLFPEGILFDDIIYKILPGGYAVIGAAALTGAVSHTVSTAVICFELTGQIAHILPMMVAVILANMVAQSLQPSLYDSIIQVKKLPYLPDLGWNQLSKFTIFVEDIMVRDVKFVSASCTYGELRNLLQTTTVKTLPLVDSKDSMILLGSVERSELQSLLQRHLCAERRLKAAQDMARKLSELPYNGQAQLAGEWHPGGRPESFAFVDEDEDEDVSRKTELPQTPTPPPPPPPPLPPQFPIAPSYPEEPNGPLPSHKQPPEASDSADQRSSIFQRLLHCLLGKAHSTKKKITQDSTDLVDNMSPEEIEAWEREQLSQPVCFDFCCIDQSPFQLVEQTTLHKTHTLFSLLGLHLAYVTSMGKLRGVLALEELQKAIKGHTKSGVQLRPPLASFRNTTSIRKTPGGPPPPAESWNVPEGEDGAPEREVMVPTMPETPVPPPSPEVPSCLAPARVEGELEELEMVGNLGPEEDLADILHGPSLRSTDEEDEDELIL
Numbers stand for hits.

Screening C#CCOCCOCCOCCNc1nc(N2CCN(C(=O)Cn3cc(CCCN=C(N)N)nn3)CC2)nc(N2CCN(C(=O)[C@H]([C@@H](C)CC)n3cc(CCCCN)nn3)CC2)n1 returned ANO1 block inactive, CHT PAM inactive, PKA-R2B act inactive, CHT inh inactive, TMEM16A act inactive and PKA-R1A activ inactive.
COCC(=O)NCCSc1c(C)[nH]c2ccccc12 was read as ANO1 block 100, CHT PAM inactive, PKA-R2B act inactive, CHT inh inactive, TMEM16A act inactive, PKA-R1A activ inactive, TMEM16A reconf inactive, HEK293 Ca mobil inactive, Parental YFP cnt inactive and ClC-1 rat inh inactive.
O=c1[nH]c(N2CCN(Cc3ccccc3)CC2)nc2c1CCC2 was read as ANO1 block inactive, CHT PAM inactive, CHT inh inactive and TMEM16A act inactive.
`O=C(CSC1=NCCS1)Nc1ccnc2ccccc12` gave ANO1 block 100, CHT PAM inactive, PKA-R2B act inactive, CHT inh inactive, TMEM16A act inactive, PKA-R1A activ inactive, TMEM16A reconf 18%, HEK293 Ca mobil inactive, Parental YFP cnt inactive and ClC-1 rat inh inactive.
Screening Cc1cc(/C=N/n2cnnc2)c(C)n1-c1ccc(OCc2ccc(Cl)cc2)cc1 returned ANO1 block 100, CHT PAM inactive, PKA-R2B act inactive, CHT inh inactive, TMEM16A act inactive, PKA-R1A activ inactive, TMEM16A reconf 24%, HEK293 Ca mobil inactive, Parental YFP cnt inactive and ClC-1 rat inh inactive.
For O=C(CN(C(=O)C1CSC(=O)C1)c1cccc(F)c1)NCc1ccc2c(c1)OCO2 (configuration not stated) the results were ANO1 block inactive, CHT PAM inactive, PKA-R2B act inactive, CHT inh inactive, TMEM16A act inactive and PKA-R1A activ inactive.
Cc1cc2n(n1)C(c1cn(-c3ccccc3)nc1C)Nc1ccccc1-2 (configuration not stated) was read as ANO1 block inactive, CHT PAM inactive, PKA-R2B act inactive, CHT inh inactive, TMEM16A act inactive and PKA-R1A activ inactive.
`Cc1cc(N=Nc2ccccc2C(=O)O)c(C)c(C)c1O` gave ANO1 block inactive, CHT PAM inactive, PKA-R2B act inactive, CHT inh inactive, TMEM16A act inactive, PKA-R1A activ inactive, TMEM16A reconf 53%, HEK293 Ca mobil inactive, Parental YFP cnt inactive and ClC-1 rat inh inactive.
`COc1cc(C(=O)ON=C2C(C)=CC(=O)C=C2C)cc(OC)c1OC` gave ANO1 block 100, CHT PAM inactive, PKA-R2B act inactive, CHT inh inactive, TMEM16A act inactive, PKA-R1A activ inactive, TMEM16A reconf inactive, HEK293 Ca mobil inactive, Parental YFP cnt inactive and ClC-1 rat inh inactive.
`Nc1cc(S(=O)(=O)N2CCCCC2)ccc1Oc1ccccc1` gave ANO1 block 25, CHT PAM inactive, PKA-R2B act inactive, CHT inh inactive, TMEM16A act inactive, PKA-R1A activ inactive, TMEM16A reconf 16%, HEK293 Ca mobil inactive, Parental YFP cnt inactive and ClC-1 rat inh inactive.
`Cc1nn(C)c(C)c1CN(Cc1nc(CCC(C)C)no1)C(C)C` gave ANO1 block 25, CHT PAM inactive, PKA-R2B act inactive, CHT inh inactive, TMEM16A act inactive, PKA-R1A activ inactive, TMEM16A reconf inactive, HEK293 Ca mobil inactive, Parental YFP cnt inactive and ClC-1 rat inh inactive.
